# C8 TRAIL sens: viability loss with TRAIL in NB7+C8 cells, primary screen, TRAIL sensitizer project, cell-based, ATPlite luminescence | AID 624354, 2012 | actives 1% (n = 360,000) | inhibition (viability loss, TRAIL sensitization), % at 10 µM;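 active means compounds causing at least 50% loss of cell viability in the single-dose screen, relative to plate controls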
# aSyn UTR inh: MLPCN primary screen, SNCA 5' untranslated region; actives 0.82% (n = 300,000); inhibition, % (tested at 7.5 µM); alpha-synuclein 5'UTR reporter, inhibitor activity; AID 1813, 2009; in the data active means inhibition above about 60%;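 further: H4 neuroglioblastoma cells stably carrying SNCA 5'UTR luciferase fusion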
# TWEAK Fn14 block: inhibitors of TWEAK-Fn14 signaling, primary screen, luciferase reporter cells, uHTS; AID 1159606, 2016; actives 2% (n = 360,000); inhibition, % at 10 µM; TWEAK-stimulated Fn14 reporter cells, luciferase luminescence, 8 h; in the data active means inhibition above about 50%
# HIF-2a inh: HIF-2a reporter inhibitors, primary screen, luminescence, 786-0 RCC cells; 786-0 RCC cells HIF-2a reporter, luciferase luminescence, overnight; inhibition, % at 18.8 µM; AID 624352, 2012; actives 0.72% (n = 360,000);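 active means inhibition of the luminescence signal of 40% or more relative to plate controls, in a single-dose primary screen at 18.75 µM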
# HSP90 inh: HSP90 inhibitors, primary screen, cell lysate, luminescence. Heat shock protein HSP 90 (rabbit reticulocyte lysate; luciferase refolding). Rabbit reticulocyte lysate, luciferase refolding luminescence, 3 h. inhibition, % at 5.6 µM. actives 0.91% (n = 290,000);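 active means inhibition above the screen-wide mean plus 3 SD, computed separately per campaign, cut at about 16% in these data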;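 further: inhibitors lower the luminescence because luciferase stays unfolded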
# TROY NFkB inh: inhibitors of TROY-driven NF-kB signaling, primary screen, Q293 LMP1-TROYcd cells, NF-kB luciferase, uHTS | inhibition, % at 10 µM | actives 0.98% (n = 360,000) | Q293 LMP1-TROYcd NF-kB luciferase reporter, 4 h;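 active means compounds whose plate-normalised and pattern-corrected inhibition of the luciferase reporter signal at the single screening dose is 50% or more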
# Mdm2-MdmX confirm: retested Mdm2-MdmX interaction blockers, confirmation, cell-based, luminescence, single concentration, set 2; actives 99% (n = 740); SaOS-2 split-luciferase Mdm2/MdmX complementation; AID 504601, 2011; shares compounds with HIF-2a inh; inhibition, % at 8 µM;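 active means mean inhibition of the luminescence signal across two replicates at or above 26 percent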
# Target sequence (O15151 whole entry, looked up): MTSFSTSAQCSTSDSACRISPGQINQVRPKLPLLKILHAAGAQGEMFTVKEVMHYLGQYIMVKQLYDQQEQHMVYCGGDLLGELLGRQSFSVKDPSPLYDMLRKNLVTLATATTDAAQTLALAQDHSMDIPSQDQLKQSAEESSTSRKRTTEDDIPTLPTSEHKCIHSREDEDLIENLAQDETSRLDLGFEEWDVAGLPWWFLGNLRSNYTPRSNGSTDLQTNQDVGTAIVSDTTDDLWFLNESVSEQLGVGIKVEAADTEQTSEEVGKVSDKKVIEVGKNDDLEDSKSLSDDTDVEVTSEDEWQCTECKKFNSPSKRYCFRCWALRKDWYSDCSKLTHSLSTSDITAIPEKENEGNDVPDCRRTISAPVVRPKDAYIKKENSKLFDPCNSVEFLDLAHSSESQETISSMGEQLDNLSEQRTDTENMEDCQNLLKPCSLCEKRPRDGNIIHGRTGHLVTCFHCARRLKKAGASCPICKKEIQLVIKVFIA
# Target sequence (Q00987 whole entry, looked up): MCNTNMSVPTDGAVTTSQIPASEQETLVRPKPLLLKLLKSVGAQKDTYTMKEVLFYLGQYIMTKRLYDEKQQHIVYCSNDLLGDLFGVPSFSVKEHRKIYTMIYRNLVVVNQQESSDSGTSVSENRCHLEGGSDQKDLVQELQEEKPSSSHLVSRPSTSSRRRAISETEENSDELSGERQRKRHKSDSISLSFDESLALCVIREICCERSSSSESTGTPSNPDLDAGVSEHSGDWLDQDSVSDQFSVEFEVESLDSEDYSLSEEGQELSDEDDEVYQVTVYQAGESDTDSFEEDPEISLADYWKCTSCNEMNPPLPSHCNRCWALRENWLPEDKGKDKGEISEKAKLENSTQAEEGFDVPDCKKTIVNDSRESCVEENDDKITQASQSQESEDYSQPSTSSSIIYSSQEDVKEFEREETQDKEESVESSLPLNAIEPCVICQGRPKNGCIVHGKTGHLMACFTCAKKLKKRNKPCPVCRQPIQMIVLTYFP
# HIF-2a inh conf: HIF-2a reporter inhibitor retest, confirmation, luminescence, 786-0 RCC cells | shares compounds with HIF-2a inh | HIF-2a luciferase reporter luminescence, overnight | inhibition, % at 18.8 µM | actives 56% (n = 1,800);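 active means mean inhibition across four replicates of at least 40 percent at the single tested concentration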
# HIF-1a counter: HIF-1a luciferase reporter signal reduction – MiaPaCa-2 cells, single concentration, counter-screen for HIF-2a inhibitor project, confirmation; shares compounds with HIF-2a inh; MiaPaCa-2 HIF-1a luciferase reporter, desferoxamine, overnight; inhibition, % at 18.8 µM; actives 72% (n = 1,800);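 active means mean inhibition of the reporter signal across four replicates at the single tested dose of 50% or more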
# Hits are given with their value; – = inactive; · = no result given; ! = not confirmed by another sample. Rows were chosen to be rich in hits. Some 3.9% of all compounds tested hit in one or more screens of this group.
SMILES,C8 TRAIL sens,aSyn UTR inh,TWEAK Fn14 block,HIF-2a inh,HSP90 inh,TROY NFkB inh,HIF-2a inh conf,HIF-1a counter,others
O=C(O)C1C=CC(C(=O)O)c2ccccc21 (stereo not drawn),–,·,–,–,·,–,·,·,
CC(=O)N1Cc2cc(C(=O)NCC(F)(F)F)nc(-c3cccc(-c4cccnc4)c3)c2[C@@H]1CCO,–,·,–,–,·,–,·,·,
COc1ccc(-n2nc3c(N4CCC(C(=O)NCc5cccc(C)c5)CC4)nnc(C)c3c2C)cc1,–,70,–,67,–,–,76,80,
O=C(c1[nH]c(C(F)(F)F)nc1-c1ccccc1)N1CCCN(Cc2ccc(F)cc2)CC1,–,·,–,–,·,–,·,·,
COc1ccc(C(C)(NC(C)=O)c2nc(-c3ccncc3)cs2)cc1 (stereo not drawn),–,·,–,–,·,–,·,·,
COc1ccc(C(NC(=O)C2CCN(CCCOc3ccccc3)CC2)c2cccs2)cc1 (stereo not drawn),–,·,–,–,·,–,·,·,
CCN(CC(=O)Nc1ccc(NC(C)=O)cc1)C(=O)/C=C/c1ccc(S(=O)(=O)N2CCCCCC2)cc1,–,–,–,42,–,–,–,–,
COc1cc(/C=C/C(=O)c2ccc3c(c2)OCO3)cc(OC)c1OC,–,·,–,44,·,–,–,103,
O=C(NNc1c2ccccc2nc2ccccc12)c1ccc(O)cc1O,–,–,–,–,–,–,·,·,
COc1ccc2cc(CCNC(=O)c3ccc4c(c3)OCO4)c(=O)[nH]c2c1,–,–,–,38,–,–,–,–,
COc1cc(/C=C/C(=O)c2ccc3c(c2)OCCO3)cc(OC)c1OC,–,–,67,56,–,–,48,101,
Cc1nc(C)c(-c2csc(Nc3ccc(F)cc3)n2)s1,–,–,–,–,–,–,·,·,
Cc1ccc2[nH]c3c(c2c1)CCCC3C(N)=O (stereo not drawn),–,–,–,–,–,–,·,·,
COc1cc(-c2cnc3c(NC=O)cc(-c4ccccc4)cn23)cc(OC)c1OC,–,·,–,–,·,–,·,·,
CCCCCNC(=O)C(C1CC1)n1c(=O)c(-c2ccco2)nc2ccccc21 (stereo not drawn),–,·,·,–,·,·,·,·,
Cc1ccc2c(Cl)cc(Cl)c(OCC(=O)Nc3cccc(S(=O)(=O)N(C)C)c3)c2n1,–,–,–,–,–,–,·,·,
CCc1nc2c(OCc3ccc(Cl)cc3)cccn2c1N(C)C(=O)c1ccncc1,–,·,–,–,·,–,·,·,
NCCCNc1nc(N)c([N+](=O)[O-])c(NC2CCCCC2)n1,–,–,–,48,–,–,–,99,
Cc1sc2ncnc(N3CCC(C(=O)N(C)CC(=O)Nc4ccccc4Cl)CC3)c2c1C,–,–,–,–,–,–,·,·,
Cc1ccc(-c2csc(NC(=O)c3ccc(Br)cc3)c2C(=O)O)cc1,–,–,–,–,–,–,·,·,
CNC[C@@H](Cc1ccccc1)NC[C@@H](CC1CCCCC1)NCCCc1ccccc1,96,125,–,85,–,–,–,106,Mdm2-MdmX confirm=103
COC(=O)c1cc(=O)n(Cc2ccco2)c(=Nc2ccc(F)cc2)s1,–,–,56.5,49.1,–,–,60.3,96.8,
O=C(O)c1cccc(COc2ccccc2Cl)c1,–,103,73,77,·,–,93,–,Mdm2-MdmX confirm=78
CCc1cc(SC#N)cc(CC)c1NC(=O)CCl,–,–,–,49.2,–,–,–,–,
Cc1c(Cl)sn(-c2ccc(Cl)cc2)c1=O,–,·,–,48,–,–,·,·,Mdm2-MdmX confirm=102
SMILES,C8 TRAIL sens,aSyn UTR inh,TWEAK Fn14 block,HIF-2a inh,HSP90 inh,TROY NFkB inh,HIF-2a inh conf,HIF-1a counter,others
CC(=O)N1CCC(C(=O)N2c3ccccc3N=C(c3ccc(C(F)(F)F)cc3)C2C(=O)NC(C)(C)C)CC1 (stereo not drawn),–,·,·,–,·,·,·,·,
FC(F)(F)c1ccccc1Cc1c(-c2ccco2)nc2ccc(Cl)cn12,–,·,–,37,·,–,–,64,
O=C(NC1=C(Nc2ccc(Cl)cc2)C(=O)c2ccccc2C1=O)c1ccccc1,–,–,–,–,–,–,·,·,
COc1ccc([N+](=O)[O-])c(S(=O)(=O)c2ccccc2)n1,–,–,97,82,–,72,88,84,Mdm2-MdmX confirm=103
N/C(=N\c1nc2ccccc2o1)NC(=O)c1ccccc1,–,–,–,–,–,–,·,·,
COC(=O)c1ccccc1NC1=C/C(=N\S(=O)(=O)c2cccs2)c2ccccc2C1=O,80,–,99,–,–,51!,·,·,Mdm2-MdmX confirm=96
Cc1nc2sc(C(N)=O)c(N)c2c2c1CCCC2,–,–,–,–,–,–,·,·,Mdm2-MdmX confirm=92
O=C(NCc1ccco1)c1ccccc1NS(=O)(=O)c1ccc(Cl)s1,–,–,–,–,–,–,·,·,
CC(=O)Nc1ccc(OCC(=O)c2ccc(C)cc2C)cc1,–,–,–,64,–,–,85,–,
COc1cc(NC(=O)CCC(=O)c2cccs2)cc(OC)c1,–,–,–,–,–,–,·,·,
O=Cc1s/c(=N\S(=O)(=O)c2ccccc2)n(CCCCl)c1Cl,61,70,96,96,–,–,93,102,
COc1ccc(-c2cc(C(=O)N3CCOCC3)c3ccccc3n2)cc1OC,–,–,–,–,·,–,·,·,
NC(N)=N/N=C/c1ccccc1,–,–,–,–,–,–,·,·,
c1cncc(Nc2nc(-c3cccs3)cs2)c1,–,–,–,–,–,–,·,·,
Cc1nc(SC(C)C(=O)NCC2CCCO2)c2cc(-c3ccccc3)sc2n1 (stereo not drawn),–,–,–,–,·,–,·,·,Mdm2-MdmX confirm=101
O=C(Nc1ccccn1)c1ccc(C(=O)c2ccccc2)cc1,–,–,–,–,·,–,·,·,
COC(=O)[C@@]12C[C@@H](CC(=O)NCc3cccc4ccccc34)C(=O)N(Cc3ccccc3)C1=CCC(C)(C)C2,–,·,·,–,·,·,·,·,

# High-throughput results: PubChem, several laboratories
